The campaign covered roughly 5,500 compounds. About 2,000 (36%) were called active. About 18% were inconclusive and are not listed. Cut-off read from the data, not from the text of the source: active = normalized growth mostly below about 0.91 (no sharp cut-off); inconclusive = no clear call, values can overlap the other calls; inactive = mostly above about 0.92. The list shows a part of the results.
Test: chemical genetic growth profiling, strain panel (AID 1159580);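 note: tested at 20 µM; growth read once vehicle control cultures reached saturation at 30 °C; 1 = growth at the plate median or of vehicle wells; lower values mean less growth of the strain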
Details: S. cerevisiae deletion strains, growth OD

Measured: normalized growth

CCCCCCCc1c(O)c2ccccc2[nH]c1=O
inactive: locus YAL013W, strain DEP1, stronger effect = lower value 1.01 | locus YBR229C, strain ROT2, stronger effect = lower value 0.998 | locus YCL061C, strain MRC1, stronger effect = lower value 1.01 | locus YDL101C, strain DUN1, stronger effect = lower value 1 | locus YDR150W, strain NUM1, stronger effect = lower value 0.962 | locus YEL061C, strain CIN8, stronger effect = lower value 1.01 | locus YGR078C, strain PAC10, stronger effect = lower value 1 | locus YGR229C, strain SMI1, stronger effect = lower value 1.01 | locus YHR030C, strain SLT2, stronger effect = lower value 0.989 | locus YHR087W, strain rtc3, stronger effect = lower value 1 | locus YJL187C, strain SWE1, stronger effect = lower value 1 | locus YJR043C, strain POL32, stronger effect = lower value 1 | locus YJR075W, strain HOC1, stronger effect = lower value 1 | locus YKL190W, strain CNB1, stronger effect = lower value 1.01 | locus YLR039C, strain RIC1, stronger effect = lower value 1.01 | locus YLR058C, strain SHM2 (second series), stronger effect = lower value 1.01 | locus YLR085C, strain ARP6, stronger effect = lower value 1.01 | locus YLR262C, strain YPT6, stronger effect = lower value 1.02 | locus YML094W, strain GIM5, stronger effect = lower value 1.01 | locus YMR219W, strain ESC1, stronger effect = lower value 1.02 | locus YMR263W, strain SAP30, stronger effect = lower value 1.01 | locus YMR307W, strain GAS1, stronger effect = lower value 0.961 | locus YNL128W, strain TEP1, stronger effect = lower value 1.01 | locus YNL153C, strain GIM3, stronger effect = lower value 1.01 | locus YNL298W, strain CLA4 (second series), stronger effect = lower value 1.03 | locus YNL322C, strain KRE1, stronger effect = lower value 0.997 | locus YNR030W, strain Alg12, stronger effect = lower value 1.02 | locus YPL055C, strain LGE1, stronger effect = lower value 1.02 | locus YPL241C, strain CIN2, stronger effect = lower value 1.02 | locus YPR135W, strain CTF4, stronger effect = lower value 1.07

Reference: PubChem BioAssay AID1159580 (chemical genetic matrix, 2015)
